From PubChem
The list is not random: actives were taken first. Their share in the collection is about 3.2%.
CHT block: inhibitors of human choline transporter CHT; High affinity choline transporter 1 (Homo sapiens), Q9GZV3; CHT-expressing cells, membrane potential dye, choline response; stronger effect = lower value; B-score at 10 µM; 0.86% of 310,000 active; AID 488975, 2010;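 active = B-score over 3 SD under the library average, and starting fluorescence ratio not unusually high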;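 note: choline stimulus applied at its EC90 after an EC20 pre-addition; B-score computed on integrated fluorescence ratio after choline addition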
TMEM16A inh: TMEM16A chloride channel inhibitors, primary screen, cell-based, HTS | Anoctamin-1 (Mus musculus), Q8BHY3 | HEK293 TMEM16A/YFP iodide influx fluorescence, ionomycin | normalized B-score (activity score, 25-100; higher = stronger inhibition) at 10 µM | 1.2% of 310,000 active | AID 588511, 2011;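 active = ratio plate-corrected score three or more library SD toward inhibition, starting fluorescence score within five deviations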;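 note: score derived from kinetic fluorescence span divided by baseline fluorescence per well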
ANO1 activ: TMEM16A chloride channel activators or potentiators, primary screen, cell-based, HTS; Anoctamin-1 (Mus musculus), Q8BHY3; HEK293 TMEM16A/YFP-H148Q/I152L, iodide quench fluorescence; stronger effect = lower value; B-score at 10 µM; 0.3% of 340,000 active;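 active = fluorescence-ratio B-score plate-corrected deviation score at least 3 library SD below zero, with starting fluorescence score within 5 deviations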;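 note: channel opened by trigger with iodide after compound preincubation; score built on the fluorescence ratio of max minus min over baseline; more negative score means more quench and so TMEM16A activation or potentiation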
PHOSPHO1 block: PubChem AID 1565. Phosphoethanolamine/phosphocholine phosphatase (Homo sapiens), Q8TCT1. recombinant PHOSPHO1, absorbance phosphatase assay. inhibition, % at 13.3 µM. 1.1% of 290,000 active; in the data active = inhibition above about 60%
HDAC3 inhib: HDAC3 deacetylase inhibitors, primary screen, biochemical, fluorescence, cell-free homogeneous. inhibition, % at 8.3 µM. Histone deacetylase 3 (Homo sapiens), O15379. recombinant HDAC3, fluorogenic peptide/trypsin coupled. 0.15% of 320,000 active; in the data active = inhibition above about 26%, passing the limit was not always enough
Target sequence (O15379 whole entry, looked up): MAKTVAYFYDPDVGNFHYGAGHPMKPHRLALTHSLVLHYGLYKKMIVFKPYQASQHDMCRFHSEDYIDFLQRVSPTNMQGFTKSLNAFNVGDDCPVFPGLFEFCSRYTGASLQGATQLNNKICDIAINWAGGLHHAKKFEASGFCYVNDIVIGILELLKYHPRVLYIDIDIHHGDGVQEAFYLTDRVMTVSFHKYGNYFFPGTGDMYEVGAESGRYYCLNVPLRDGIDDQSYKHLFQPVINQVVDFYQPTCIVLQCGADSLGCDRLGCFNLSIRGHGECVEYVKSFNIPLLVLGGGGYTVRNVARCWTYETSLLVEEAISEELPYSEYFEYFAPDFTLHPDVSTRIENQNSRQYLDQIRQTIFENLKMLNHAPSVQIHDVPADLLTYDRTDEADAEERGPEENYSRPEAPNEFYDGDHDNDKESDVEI
CHT allo act: CHT positive allosteric modulators, primary screen, cell-based, membrane potential dye, choline EC20; AID 488977, 2010; CHT-expressing cells; stronger effect = higher value; LV-AA mutant CHT in HEK293 cells; 0.49% of 310,000 active; B-score at 10 µM; High affinity choline transporter 1 (Homo sapiens), Q9GZV3;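 active = initial fluorescence not abnormally high and integrated response B-score, plate-corrected, over 3 SD above library mean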
Each line names hits and unclear results; the compound was inactive in the other large screens.

Cc1ccc2c(CN3CCOCC3)cc(=O)oc2c1C	none (no result: PHOSPHO1 block)
CSc1ccccc1OCc1cc(C(=O)N(C)C(C)c2ccccn2)no1 (stereo not drawn)	PHOSPHO1 block 61.0
O=c1oc2cc(OCc3c(F)c(F)c(F)c(F)c3F)ccc2cc1-c1ccccn1	none
CCn1c(CSc2nc3ccccc3s2)nnc1SCC(=O)c1ccc(Cl)cc1	PHOSPHO1 block 73
COc1cccc(NC(=O)CSc2nnc(-c3ccco3)c(-c3ccco3)n2)c1	CHT block -7.4
COc1ccccc1N1CCN(C2CCCN(C(=O)c3ccccn3)C2)CC1 (stereo not drawn)	none
O=C(Cn1c2ccccc2c2nc3n(c(=O)c21)CCS3)Nc1ccccc1	ANO1 activ -32
N#Cc1ccccc1OCCCN1CCC(Cc2ccccc2)CC1	CHT block -8.98 (no result: PHOSPHO1 block)
CC(On1c(-c2ccccc2)nc2ccc(Cl)cc21)C(=O)O (stereo not drawn)	none
CCOc1ccc(-c2nnc(SCc3nc4ccccc4[nH]3)n2N)cc1	PHOSPHO1 block 76
Cc1nn(CC(=O)Nc2cccc(Cl)c2)c(=O)c2cc(-c3ccccc3)nn12	PHOSPHO1 block 64.7
O=C(Nc1ccc(F)cc1)c1ccc2c(=O)n3c(nc2c1)CCCCC3	TMEM16A inh 25
Cc1ccc(O)c(C2=NNC(O)(C(F)(F)F)C2)c1 (stereo not drawn)	TMEM16A inh 25
Cc1ccc2cc(C#N)c(N3CCCN(C(=O)C4CCCO4)CC3)nc2c1C (stereo not drawn)	CHT block -6.1
CC1CC1C(=O)Nc1nc(-c2ccccn2)cs1 (stereo not drawn)	PHOSPHO1 block 77.5
CC1CCCC(C)N1C(=C(Cl)Cl)C(=C1SCCS1)[N+](=O)[O-] (stereo not drawn)	ANO1 activ -15
CCN1C(=O)c2cccc3c(NC(=O)c4ccc5c(c4)OCCO5)ccc1c23	none
Cn1ncc([N+](=O)[O-])c1C(=O)NCc1ccccc1	none
CC(C)n1c(=N)c(C(=O)NCCc2ccccc2)cc2c(=O)n3ccccc3nc21	PHOSPHO1 block 63
CC(C)C(C(=O)O)N1C(=O)/C(=C/c2cccn2C)SC1=S (stereo not drawn)	HDAC3 inhib 33.4
CCN(CC(=O)Nc1c(F)cccc1F)C(=O)C1CC1	none (no result: CHT block, TMEM16A inh, PHOSPHO1 block, CHT allo act)
Cc1ccc(NC(=O)CN2C(=O)NC(Cc3c[nH]c4ccccc34)C2=O)cc1 (stereo not drawn)	none (no result: CHT block, TMEM16A inh, PHOSPHO1 block, CHT allo act)
CN(C(=O)COc1ccccc1C(=O)NCCOc1ccccc1)c1ccccc1	TMEM16A inh 25
CN1/C(=C\C=C(/C#N)C(=O)Nc2ccc(Cl)cc2)C(C)(C)c2ccccc21	none
Cc1ccc2oc(=O)cc(CN3CCC(C)CC3)c2c1	none
O=C(CN1C(=O)NC2(CCCC2)C1=O)NCCc1ccc(Cl)cc1Cl	none (no result: CHT block, TMEM16A inh, PHOSPHO1 block, CHT allo act)
CCOC(=O)C1CCN(C(=O)Nc2ccc3snnc3c2)CC1	none
Cn1cnnc1SCC(=O)NCCC(c1ccccc1)c1ccccc1	none
Cc1nn(C(C)C(=O)NNC(=S)Nc2ccc(F)cc2)c(C)c1[N+](=O)[O-] (stereo not drawn)	PHOSPHO1 block 72
CN(C)c1ccc(/C=N/O)cc1	none
CC1(C)Cc2c(sc3ncn4c(=S)[nH]nc4c23)CO1	PHOSPHO1 block 68
Cc1nn2c3ccccc3n(Cc3ccccc3)c2nc1=O	ANO1 activ -20.4
O=C1OCC(Cn2c3ccccc3c3ccccc32)O1 (stereo not drawn)	PHOSPHO1 block 77.6
COc1ccc(NC(=O)c2cc(-c3ccccc3O)n[nH]2)cc1Cl	none
C=CCn1c(COc2ccc(Cl)cc2)nnc1SCc1ccc(C#N)cc1	PHOSPHO1 block 88
Cc1nc(COC(=O)c2ccc(S(=O)(=O)N3CCCC3)cc2)cs1	PHOSPHO1 block 80.8
O=C(NC(=S)Nc1ccc(-c2ccc(CO)o2)cc1)c1cccs1	TMEM16A inh 100
COc1ccc(NC(=O)CCS(=O)(=O)c2cccc3nonc23)cc1Cl	none
CC1C2(C)OC(=N)C(C#N)(C(C)O2)C1(C#N)C#N (stereo not drawn)	ANO1 activ -6.3 (no result: HDAC3 inhib)
O=C(Nc1nc2ccccc2n1CCN1CCCCC1)C1CCCCC1	TMEM16A inh 25
CCCSc1oc(-c2ccco2)nc1S(=O)(=O)c1ccccc1	none
O=C1CC(N2CCCN(C3CC(=O)N(c4ccc(F)cc4)C3=O)CC2)C(=O)N1c1ccc(F)cc1 (stereo not drawn)	ANO1 activ -8.6
COc1ccc(OC)c2c(C)cc(N3CCCCCC3)nc12	none
C=CC[n+]1c(-c2ccccc2)csc1NC(C)(C)C	none
CCCCc1cc(=O)oc2cc(OCc3cc(OC)c(OC)c(OC)c3)c(Cl)cc12	ANO1 activ -4.9
COc1cc(/C=C2\SC(=S)N(NS(=O)(=O)c3ccccc3)C2=O)cc(OC)c1OC	none
CC12CCC(C(=O)NNc3ccccc3)(C(=O)C1=O)C2(C)C (stereo not drawn)	none
CC1CN(C(=O)COC(=O)Cc2c(Cl)cccc2Cl)CC(C)O1 (stereo not drawn)	none (no result: CHT block, TMEM16A inh, PHOSPHO1 block, CHT allo act)
Cn1c(Cc2cccs2)nnc1SCC(=O)N1CCCc2ccccc21	none
CC(=O)OC1COC(OC2C(O)C(C)OC(OC3C(OC4CCC5(C)C(CCC6(C)C5CC=C5C7CC(C)(C)CCC7(C(=O)O)CCC56C)C4(C)CO)OCC(O)C3O)C2O)C(O)C1OC(C)=O (stereo not drawn)	TMEM16A inh 100 (no result: ANO1 activ)
COC(=O)c1cc2occc2n1Cc1ccc(Cl)cc1	PHOSPHO1 block 64.2
CC(C)(C)c1cn(-c2ccc(F)cc2)c(=S)[nH]1	PHOSPHO1 block 68.8
Cc1cc([N+](=O)[O-])nn1CC(=O)NNC(=S)Nc1ccc(Cl)cc1	PHOSPHO1 block 93
O=C1CC2(CCN(C(=O)c3cccc(Cl)c3)CC2)Oc2ccccc21	none (no result: PHOSPHO1 block)
CC1(C)CC(=O)C2=C(C1)OC(N)=C(C#N)C2c1ccccc1[N+](=O)[O-] (stereo not drawn)	ANO1 activ -4.6
Cc1ccccc1C(=O)NC(=S)Nc1ncccn1	none
COc1ccc(C(=O)Nc2ccc(S(=O)(=O)Nc3cc(C)nc(C)n3)cc2)cc1OC	ANO1 activ -6.7
Cc1ccc(C(=O)Oc2ccccc2N2CCOCC2)cc1	none
Cc1ccc(S(=O)(=O)NC2(C(=O)O)CCCCC2)cc1	none
CCOc1ccc(C(=O)N2CCN(S(=O)(=O)c3cccs3)CC2)c(OCC)c1	none
